Source: PubChem BioAssay (NCI)
Compounds without any hit were thinned out: in the full panel of roughly 83,000, 20% have a hit.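 Note: values are percent growth. 100 is the growth of untreated cells, values between 100 and 0 indicate rising inhibition; between -100 and 0 indicates cell death.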 Calls of active or inactive are those of the source. How the source made its calls: active means growth percent below 10; inactive means the rest.

Assays:
Assay in all cases: NCI-60 one-dose screen, 48 h (100 = growth as untreated, 0 = no growth, -100 = all killed)
Conditions in all cases: 10 µM unless noted
SR leukemia = test system: SR leukemia
RPMI-8226 leukemia = test system: RPMI-8226 leukemia
OVCAR-8 ovarian = test system: OVCAR-8 ovarian
OVCAR-5 ovarian = test system: OVCAR-5 ovarian
OVCAR-4 ovarian = test system: OVCAR-4 ovarian
SK-OV-3 ovarian = test system: SK-OV-3 ovarian
IGROV1 ovarian = test system: IGROV1 ovarian
OVCAR-3 ovarian = test system: OVCAR-3 ovarian
HS 578T breast = test system: HS 578T breast
NCI/ADR-RES ovarian = test system: NCI/ADR-RES ovarian

Measured: growth

CCOC(=O)NC(=S)n1oc(=O)c2ccccc21
inactive: SR leukemia 114% | RPMI-8226 leukemia 101% | OVCAR-8 ovarian 102% | OVCAR-5 ovarian 96.6% | OVCAR-4 ovarian 96.5% | SK-OV-3 ovarian 104% | IGROV1 ovarian 100% | OVCAR-3 ovarian 105% | HS 578T breast 104% | NCI/ADR-RES ovarian 105%

COc1ccc(C(c2cc(OC)c(OC)c(OC)c2)N2CCCCC2)cc1 (stereo not given)
inactive: SR leukemia 18.5% | RPMI-8226 leukemia 51.2% | OVCAR-8 ovarian 50.1% | OVCAR-5 ovarian 69.6% | OVCAR-4 ovarian 69.2% | SK-OV-3 ovarian 16.7% | IGROV1 ovarian 47.1% | HS 578T breast 16.6% | NCI/ADR-RES ovarian 24%
active: OVCAR-3 ovarian 8.29%

Cc1sc2nc(NCCN)[nH]c(=O)c2c1C
inactive: SR leukemia 89.6% | RPMI-8226 leukemia 110% | OVCAR-8 ovarian 101% | OVCAR-5 ovarian 89.5% | OVCAR-4 ovarian 85.1% | SK-OV-3 ovarian 111% | IGROV1 ovarian 100% | OVCAR-3 ovarian 96.7% | HS 578T breast 88.7% | NCI/ADR-RES ovarian 94.8%

COc1cc2c(cc1-c1c(C)noc1C)ncc1nc(CN3CCOCC3)n([C@H](C)COC(F)F)c12
active: SK-OV-3 ovarian 7.42%
inactive: SR leukemia 33.7% | RPMI-8226 leukemia 10.1% | OVCAR-8 ovarian 46.1% | OVCAR-5 ovarian 68.2% | OVCAR-4 ovarian 35.9% | IGROV1 ovarian 36.2% | OVCAR-3 ovarian 23.1% | HS 578T breast 30% | NCI/ADR-RES ovarian 40.8%

Cc1nc([P+](c2ccccc2)(c2ccccc2)c2ccccc2)c(N2CCCCC2)o1
inactive: SR leukemia 20.3% | OVCAR-8 ovarian 20.3% | OVCAR-5 ovarian 54.1% | OVCAR-4 ovarian 19.8% | SK-OV-3 ovarian 20.6% | IGROV1 ovarian 32.8% | OVCAR-3 ovarian 19.5% | HS 578T breast 27.9% | NCI/ADR-RES ovarian 107%
active: RPMI-8226 leukemia -13.5%

COc1ccc(-c2nc3c(c(-c4ccc(Cl)cc4)nn3-c3ccccc3)c(-c3ccccc3)c2C#N)cc1
inactive: SR leukemia 114% | RPMI-8226 leukemia 106% | OVCAR-8 ovarian 100% | OVCAR-5 ovarian 103% | OVCAR-4 ovarian 116% | SK-OV-3 ovarian 122% | IGROV1 ovarian 111% | OVCAR-3 ovarian 111% | HS 578T breast 114% | NCI/ADR-RES ovarian 108%

CN(C)CCC(=O)C1CC1
inactive: SR leukemia 97.3% | RPMI-8226 leukemia 101% | OVCAR-8 ovarian 106% | OVCAR-5 ovarian 100% | OVCAR-4 ovarian 108% | SK-OV-3 ovarian 110% | IGROV1 ovarian 92.3% | OVCAR-3 ovarian 105% | HS 578T breast 111% | NCI/ADR-RES ovarian 98.3%

S=c1ccnc[nH]1
inactive: SR leukemia 131% | RPMI-8226 leukemia 110% | OVCAR-8 ovarian 100% | OVCAR-5 ovarian 101% | OVCAR-4 ovarian 117% | SK-OV-3 ovarian 113% | IGROV1 ovarian 110% | OVCAR-3 ovarian 111% | HS 578T breast 113% | NCI/ADR-RES ovarian 100%

COc1cc2ncnc(Nc3ccc(F)c(Cl)c3)c2cc1OCC(=O)N1CCOCC1
inactive: SR leukemia 89.3% | RPMI-8226 leukemia 91% | OVCAR-8 ovarian 87.2% | OVCAR-5 ovarian 74.1% | OVCAR-4 ovarian 82.7% | SK-OV-3 ovarian 17.4% | IGROV1 ovarian 45.6% | OVCAR-3 ovarian 79.7% | HS 578T breast 96.7% | NCI/ADR-RES ovarian 81.9%

COC(=O)/C(CCC=C(C)C)=C1\[C@@H](OC(C)=O)C[C@@]2(C)[C@H]1C/C(=N/O)[C@H]1[C@@]3(C)CC/C(=N\O)[C@@H](C)[C@@H]3CC[C@@]12C
inactive: SR leukemia 66.2% | RPMI-8226 leukemia 46.3% | OVCAR-8 ovarian 90.4% | OVCAR-5 ovarian 135% | OVCAR-4 ovarian 97.3% | SK-OV-3 ovarian 107% | IGROV1 ovarian 100% | OVCAR-3 ovarian 93.8% | HS 578T breast 94.3% | NCI/ADR-RES ovarian 102%

Cc1cc(O)c(=O)cc2c1C[C@H]1CC(C)(C)/C=C/C[C@]3(C)Oc4cc(=O)c(O)cc(C)c4C[C@H]3C[C@H](O)[C@@]1(C)O2
active: RPMI-8226 leukemia 3.46% | OVCAR-8 ovarian 5.84% | OVCAR-4 ovarian 9.54% | SK-OV-3 ovarian -5.53% | NCI/ADR-RES ovarian 0.831%
inactive: SR leukemia 12.4% | OVCAR-5 ovarian 18.9% | IGROV1 ovarian 11.2% | OVCAR-3 ovarian 15.5% | HS 578T breast 30%

O=C1NC(=O)C(c2coc3cc(Br)ccc23)=C1c1c[nH]c2ccccc12
inactive: SR leukemia 19.9% | RPMI-8226 leukemia 44.2% | OVCAR-8 ovarian 51.6% | OVCAR-5 ovarian 87.3% | OVCAR-4 ovarian 77.5% | SK-OV-3 ovarian 55.6% | IGROV1 ovarian 52.2% | OVCAR-3 ovarian 20.1% | HS 578T breast 43.3% | NCI/ADR-RES ovarian 34%

CC(C)(Sc1cc(C(C)(C)C)c(O)c(C(C)(C)C)c1)Sc1cc(C(C)(C)C)c(OC(=O)CCC(=O)O)c(C(C)(C)C)c1
inactive: SR leukemia 78.6% | RPMI-8226 leukemia 30.3% | OVCAR-8 ovarian 41.3% | OVCAR-5 ovarian 87% | OVCAR-4 ovarian 67% | SK-OV-3 ovarian 80.3% | IGROV1 ovarian 55.9% | OVCAR-3 ovarian 46.8% | HS 578T breast 67.4% | NCI/ADR-RES ovarian 61.5%

CCN1C(=O)N(c2ccccc2)C2NC(=S)N(/N=C/C=C/c3ccccc3OC)C21 (stereo not given)
inactive: SR leukemia 17.4% | RPMI-8226 leukemia 14.7% | OVCAR-5 ovarian 27.8% | OVCAR-4 ovarian 45.5% | SK-OV-3 ovarian 31.6% | HS 578T breast 20.2%
active: OVCAR-8 ovarian 9.48% | IGROV1 ovarian 3.96% | OVCAR-3 ovarian 4.35% | NCI/ADR-RES ovarian 6.95%

CC12OC(CC(O)C1O)n1c3ccccc3c3c4c(c5c6ccccc6n2c5c31)C(=O)N(CCN1CCCC1)C4=O (stereo not given)
inactive: OVCAR-8 ovarian 26.3% | OVCAR-5 ovarian 41.4% | OVCAR-4 ovarian 27.9% | SK-OV-3 ovarian 10.4% | IGROV1 ovarian 13.9% | OVCAR-3 ovarian 25.7% | HS 578T breast 41.1% | NCI/ADR-RES ovarian 46.4%
active: SR leukemia 2.44% | RPMI-8226 leukemia 1.17%

CCOC(=O)c1cnn(CC(C)O)c1NC(=O)NCc1cccc(F)c1 (stereo not given)
inactive: SR leukemia 92.1% | RPMI-8226 leukemia 90.3% | OVCAR-8 ovarian 106% | OVCAR-5 ovarian 107% | OVCAR-4 ovarian 122% | SK-OV-3 ovarian 101% | IGROV1 ovarian 95.5% | OVCAR-3 ovarian 107% | HS 578T breast 103% | NCI/ADR-RES ovarian 96.9%

COc1ccc2c(c1)CC[C@@H]1[C@@H]2CC[C@]2(C)C3C(=CC(COC(C)=O)C4C(=O)N(c5ccc(Cl)cc5)C(=O)C43)C[C@@H]12 (stereo not given in full)
inactive: SR leukemia 35.4% | RPMI-8226 leukemia 61.8% | OVCAR-8 ovarian 107% | OVCAR-5 ovarian 78.4% | OVCAR-4 ovarian 101% | SK-OV-3 ovarian 125% | IGROV1 ovarian 119% | OVCAR-3 ovarian 110% | HS 578T breast 110% | NCI/ADR-RES ovarian 102%

Cc1ccc(NC(=O)c2sc3nc(C)c(C(O)c4ccccc4)cc3c2N)cc1 (stereo not given)
inactive: OVCAR-8 ovarian 18.6% | OVCAR-5 ovarian 34.6% | OVCAR-4 ovarian 46.1% | SK-OV-3 ovarian 14.7% | IGROV1 ovarian 28.4%
active: SR leukemia 1.92% | RPMI-8226 leukemia 5.22% | OVCAR-3 ovarian 5.7% | HS 578T breast 9.32% | NCI/ADR-RES ovarian 7.94%
